Shown are actives, neighbours in structure and some others; about 7.9% of the full set was active somewhere.
HCV inh: inhibitors of hepatitis C virus infection. Huh7.5.1 HCVcc-Cre infection, luciferase reporter, 44 h. Potency, µM (doses to about 41.8 µM), without a hit: at the highest dose activity change, negative = inhibition, actives largely listed as inhibitors. actives 3.4% (n = 340,000). AID 651820; active = well fitted inhibition curve with a large enough effect; inconclusive = small, poorly fitted or top-dose-only effect, or another doubt; inactive = no such curve, though single readings can be large or run the other way; note: potency is the fitted concentration of half-maximal effect
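Cells seeded at 1,000/well and cultured 4 h, then compounds added followed by HCVcc-Cre virus (~0.5 moi). After 44 h further culture, luciferase substrate was added, plates held 15 min at room temperature, and luminescence read for 15 sec.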
MARV entry inh: blocks Marburg virus binding to or entry into cells; Marburg virus pseudotyped entry inhibition, cell reporter; actives 1.8% (n = 300,000); Potency, µM (doses to about 37.8 µM), without a hit: top-dose activity change, negative = inhibition, actives largely listed as inhibitors; calls by dose curve; tested in HEK293 cells; note: potency is the fitted concentration of half-maximal effect
FMDV antiviral: blocks foot and mouth disease virus; Potency, µM (series often up to 57.9 µM), without a hit: at the top dose activity change, negative = inhibition, usual class: inhibitors; FMDV antiviral cell-based qHTS; AID 1159524; actives 1.2% (n = 410,000); calls by dose curve; tested in HEK293T cells; note: read-out not given here; potency is the fitted concentration of half-maximal effect; nearly all actives have a fitted effect of over 45% in size
HCMV antiviral: human cytomegalovirus inhibition | HFF cells, HCMV-luciferase reporter, 72 h; stronger effect = lower value | activity change, negative = inhibition, % at 57.5 µM | AID 1259415 | actives 4.5% (n = 410,000); in the data active = activity change below about -60%; inconclusive = no clear call, values can overlap the other calls; inactive = above about -39%
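HFF cells seeded 16 h at 37C, treated with compounds, infected with luciferase-reporter HCMV at MOI 1 PFU/cell; luciferase read at 72 h post infection, normalized to buffer-only and Salinomycin controls.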
LASV entry inh: Lassa virus entry inhibition; Potency, µM (titrated, usually from 37.9 µM), inactives show top-dose activity change, negative = inhibition, most hits filed as inhibitors; Lassa virus pseudotype entry inhibition, cell reporter; AID 540256; actives 1.2% (n = 300,000); calls by dose curve; tested in HEK293 cells; note: potency is the fitted concentration of half-maximal effect; nearly all actives have a fitted effect of over 50% in size
Numbers without * were called inactive; ? = inconclusive; / = not tested or not shown; [ ] = another dose, or the depositor's remark. % is set by controls: 0 for no effect and ±100 for the full control effect.

SMILES | HCV inh | MARV entry inh | FMDV antiviral | HCMV antiviral | LASV entry inh
C#CCOC(=O)CCCC(=O)NCCCCCCCC | -3.0% | / | -21.0% | -4.8 | /
CC(=O)NC1=NN(C(C)=O)C(C)(c2ccc(C)o2)S1 (stereo not given) | 14.8% | 4.6%[46.1 µM] | 20.4% | -28.0 | -21.5%[46.1 µM]
Cn1c(=O)n(C)c2cc([N+](=O)[O-])c(N3CCN(C(=O)c4ccccc4)CC3)cc21 | ? | ? | -13.5% | -34.5 | -15.3%
COCCCN(CC(=O)Nc1ccc(N2CCOCC2)cc1)S(=O)(=O)c1ccccc1 | -14.9% | -2.9% | 4.1% | ? | 3.9%
Cc1nn(-c2ccccc2)c(C)c1/C=N/NC(=O)c1cc(C(C)(C)C)[nH]n1 | ? | 4.47µM* | 0.0% | 9.0 | ?
COc1ccc(OC)c(NC(=O)Cn2cc(S(=O)(=O)c3ccccc3)c(=O)c3cc(C)ccc32)c1 | / | 4.3%[46.1 µM] | -0.4% | 17.7 | -1.3%[46.1 µM]
CN(C(=O)c1cccc(NC(=O)Cc2ccc(NC(=O)C3CCCN(C(=O)CCc4ccccc4)C3)cc2)c1)C1CCCC1 (stereo not given) | ? | / | ? | -71.6* | /
COc1ccccc1NC(=S)NN=C(C)c1ccccn1 | ? | ? | 1.0% | -101.6* | 0.282µM*
CCS(=O)(=O)c1nnnn1-c1ccccc1S(C)(=O)=O | / | ? | 39.8µM* | -92.6* | 20.3%[14.3 µM]
Cc1ccc2ncc(C(=O)c3ccc(C)c(C)c3)c(S(=O)(=O)c3ccccc3)c2c1 | / | ? | -16.7% | -92.2* | /
CCn1c(Cn2nnc(-c3ccccc3)n2)nnc1SCC(=O)Nc1cccc(C(C)=O)c1 | 35.5µM* | -10.2% | / | -11.6 | 0.3%
CCN(C(=O)CSc1nnc(NCc2ccccc2)s1)C1CCS(=O)(=O)C1 (stereo not given) | 8.4% | 12.1% | 3.3% | -74.2* | 4.9%
C=CCn1c(O)c(N=NC(=S)Nc2ccc(OC)c(Cl)c2)c2ccccc21 | ? | ? | -3.6% | ? | ?
COc1cccc(CNC(=O)CCc2c(C)c3cc4c(C)coc4c(C)c3oc2=O)c1 | / | 0.8%[46.1 µM] | -6.0% | -29.6 | 2.2%[46.1 µM]
CN(C(=O)c1cccc(NC(=O)Cc2ccc([N+](=O)[O-])cc2)c1)C1CCCCC1 | 3.16µM* | / | ? | ? | /
C/C(=N/NC(=O)c1ccc(Cl)s1)c1ccc(NC(=O)COc2ccc(Cl)cc2)cc1 | 13.4% | ? | -16.2% | -77.0* | 0.1%
CCOC(=O)c1cccn1C1C(=O)N(Cc2ccc3c(C)cc(=O)oc3c2)c2ccc(Cl)cc21 (stereo not given) | / | / | / | -13.2 | /
CC(C)C(=O)NC(Nc1cccc2cccnc12)C(Cl)(Cl)Cl (stereo not given) | ? | -23.9% | ? | -33.0 | 11.2%
CCCN1C(=O)CC[C@@H](S(=O)(=O)c2ccccc2)[C@@H]1c1ccc(OC)cc1 | / | / | / | -10.7 | /
COc1ccc(C(=O)c2ccc(OC)c(OC)c2OC)cc1 | ? | ? | 4.1% | -13.7 | -25.9%
Cc1oc2ncn(CC(C)C)c(=O)c2c1C(=O)N1CCN(c2cccc(C(F)(F)F)c2)CC1 | / | / | -19.1% | -23.7 | 20.0%[46.1 µM]
Cc1[nH]nc2c1[C@@H](CCc1ccccc1)C(C#N)=C(N)O2 | / | 2.9% | / | / | /
CC1CCC(C(C)C)C(OC(=O)CSc2nc(N)cc(=O)[nH]2)C1 (stereo not given) | ? | -6.2% | ? | -23.5 | 4.3%
C=CCN(c1ccccc1)S(=O)(=O)c1cccc(C(=O)NCC(c2ccc(OC)cc2)N2CCCCC2)c1 (stereo not given) | 6.31µM* | ? | -5.8% | -13.7 | ?
COc1ccc(-c2nc3ccc(C)cn3c2NCc2ccccc2)cc1SC1CCCCC1 | ? | / | 20µM* | / | /
SMILES | HCV inh | MARV entry inh | FMDV antiviral | HCMV antiviral | LASV entry inh
Cc1ccc(-c2nc(C(=O)NCc3ccccc3Cl)c3n2CCCCC3)cc1 | / | / | -0.4% | -18.9 | -5.9%[46.1 µM]
COc1ccc(S(=O)(=O)N2CCCCCC2)cc1NC(=O)c1ccccc1 | 13.3% | ? | -12.7% | -37.1 | -7.0%
O=C(c1ccc(=O)[nH]c1)N1CCN(S(=O)(=O)c2ccc3ccccc3c2)CC1 | -5.9% | / | -24.2% | -16.3 | /
COc1ccc2cc1Oc1ccc(cc1)C[C@H]1c3cc(c(OC)cc3CCN1C)Oc1c(OC)c(OC)cc3c1[C@@H](C2)N(C)CC3 | ? | / | 0.0% | -66.5* | /
Cc1cccc(NC(=S)N=Nc2c(O)n(CN3CCOCC3)c3ccccc23)c1C | -4.0% | -1.2% | ? | -77.2* | /
O=C1/C(=C\c2ccccc2)CCc2c1[nH]c1ccccc21 | ? | 16.4µM* | 4.1% | -7.3 | ?
O=C1c2ccccc2NC(c2ccc(-c3ccc(F)cc3)o2)N1O (stereo not given) | / | / | 6.7% | -23.3 | /
Cc1n[nH]c(C)c1CCc1nc2c3ccccc3nc(SCC(=O)Nc3ccccc3F)n2n1 | ? | ? | -11.7% | -72.7* | -15.1%
CC(Nc1ccccc1N1CCCCC1)C(=O)N1CCc2ccccc21 (stereo not given) | -22.6% | -7.8% | ? | -69.9* | -3.1%
Cc1noc(C)c1CN1CCN2C(C(=O)Nc3ccccc3)=COC2=NC1=O | / | / | / | 5.0 | /
COc1ccc2c(c1O)-c1c(OC)c(OC)cc3c1[C@@H](C2)N(C)CC3 | / | / | 15.1% | / | /
COc1cc(=O)n2c(c1C(=O)NC(C)c1ccco1)CCN(C(=O)c1cccc(C)c1C)CC2 (stereo not given) | / | / | 27.0% | / | /
CN(C(=O)c1cccc(NC(=O)Cc2ccc(NC(=O)C3CCN(S(=O)(=O)c4cccc([N+](=O)[O-])c4)CC3)cc2)c1)C1CCCC1 | -9.8% | / | -6.7% | -7.4 | /
O=C(Cc1ccc(NC(=O)C2CCCN(C(=O)CCc3ccccc3)C2)cc1)Nc1cccc(C(=O)N2CCCCC2)c1 (stereo not given) | 7.94µM* | / | ? | ? | /
CCn1cc(CNC(=O)c2ccc(OC3CCN(Cc4ccccn4)CC3)cc2)cn1 | 10µM* | -0.8%[46.1 µM] | ? | -71.4* | ?
COc1ccc(N2CC(C(=O)Nc3nc4ccc(S(C)(=O)=O)cc4s3)CC2=O)cc1 (stereo not given) | 13.5% | ? | -1.9% | -9.8 | 24.1%[46.1 µM]
Cc1ccc(C(=O)c2cnc3cc4c(cc3c2S(=O)(=O)c2ccccc2)OCCO4)cc1 | -7.4% | 7.08µM* | 1.6% | -93.6* | -1.9%
COc1ccc(C(=O)Cn2c(C)nc([N+](=O)[O-])c2Br)cc1 | ? | -1.0% | ? | 13.3 | -11.1%
COC(=O)C1=C(c2ccc(F)cc2OCc2ccccc2)C[C@@H]2CC[C@H]1N2C(=O)NCc1ccc(F)cc1 | ? | / | -31.1% | -20.4 | /
CCN(CC)Cc1c(O)ccc2occ(C(=O)c3ccc(OC)cc3)c12 | -23.9% | ? | -16.4% | -11.0 | ?
CCN(CC)Cc1c(O)ccc2c([N+](=O)[O-])c(C)n(-c3ccc(OC)cc3)c12 | ? | ? | -21.3% | -95.9* | -4.4%
CCCN(CCC)CC(O)Cn1cc(/C=C/C(=O)c2ccccc2)c2ccccc21 (stereo not given) | ? | / | -19.3% | -27.0 | /
CC1(C(=O)Nc2ccc3c(c2)OCCO3)CCN1C(=O)c1ccco1 (stereo not given) | / | / | -23.4% | 9.0 | /
O=C(O)c1ccc(C(=O)c2cc([N+](=O)[O-])cc([N+](=O)[O-])c2)cc1 | 6.8% | -9.6%[46.1 µM] | 0.0% | 4.4 | 11.8%[46.1 µM]
COC(=O)C(C(C)=O)[C@@H](NC(=O)OC(C)(C)C)c1ccccc1 (stereo not given in full) | / | -7.0%[14.2 µM] | / | / | /
COC(=O)C1=C(c2cccc(OCc3ccccc3)c2)C[C@@H]2CC[C@H]1N2C(=O)NCCOc1ccccc1Cl | ? | / | -18.4% | -18.4 | /
